Experimental data from PubChem BioAssay AID1508645 (National Center for Advancing Translational Sciences (NCATS), 2021).
Records with an inconclusive call do not appear. Unmarked numbers belong to inactive results. Active and inactive are the calls of the source. Calls come from the whole dose curve; as a rule, active = well fitted cell-killing curve with a large enough effect; inconclusive = small, poorly fitted or top-dose-only effect, or effect the other way; inactive = no such curve, though single readings can be large or run the other way.

Test: Cell viability assay in S16 Pmp22-HiBiT cells
Conditions: S16 Schwann Pmp22-HiBiT viability, CellTiter-Glo, 24 h; series mostly up to 27.9 µM; activity change, negative = cytotoxicity: at the top concentration
From the text: Assay Provider: Jim Inglese Ph.D. National Center for Advancing Translational Science, National Institutes of Health, Rockville, MD CMT is a heterogeneous group of neurological disorders that affect approximately 1 in 2,500 people. In particular, the most common form of CMT, CMT1A is genetically linked to the duplication of the PMP22 gene which leads to Schwann cell overexpression, thus manifesting itself as a typical case of dose-sensitive diseases. To identify small molecule compounds that can mediate the expression of PMP22 we developed a phenotypic assay screening strategy by utilizing genome editing techniques to construct Schwann cell lines containing novel reporter technology to monitor the transcriptional or translational regulation of PMP22. For high sensitivity we use a bioluminescent reporter system embedded in the 3' UTR of the PMP22 gene (S16(c9) Pmp22-F2sN) to identify compounds that inhibit gene expression. […] We can further discriminate the effect of all transcriptionally active molecules on PMP22 translation or stability with an assay that incorporates a short NLuc peptide (HiBiT) at the C-terminus of expressed PMP22 (S16(f8) PMP22-HiBiT) allowing alpha complementation and luminescence detection of membrane-associated PMP22 protein. These assays were screened against the NCATS Sytravon Library Collection. Miniaturization of these assays to 1536-well plate format for quantitative high throughput screening (qHTS) yielded rich data sets immediately from the qHTS assay (S16(c9) Pmp22-F2sN), when compared with data from a cell viability assay (Cell TiterGlo) to identify compounds that decreased the output signals through cellular toxicity to streamline the selection process of actives for subsequent characterization using the HiBiT assay (S16(f8) PMP22-HiBiT).
Cell viability assay in S16 Pmp22-HiBiT cells PROTOCOL TABLE (format as described by Inglese J, Shamu CE and Guy RK. 2007) SEQUENCE No. (e.g., 1, 2, 3, etc.); PARAMETER (e.g., Cells, Incubation, Reagent, etc.); VALUE and DESCRIPTION. 1. Cells. Add 500-1,000 cells in 4 uL in growth media (DMEM High Glucose, No Phenol Red media + 10% heat-inactivated FBS + 1% Pen/Strep supplemented media) per well into Greiner 1536-well white/solid bottom high base, TC-treated plates. 2. Compounds. Library compounds and controls added at 23nL per well, transferred by Pin Tool. 3. Incubation. Incubate plates at 37C, 5% CO2, 95% RH for 24 h. 4. Reagent. Add 3uL CellTiter-Glo per well of Greiner 1536-well plates. 5. Incubation. Incubate plates at room temperature for 15 min., protect from light. 6. Detector. Luminescence measured using CCD-based camera (Viewlux). NOTES (numbers refer to Sequence numbers above; values are from representative experiments) 6. Luminescence Read: Clear filter; Exposure = 1 sec, Gain = High, Speed = Slow, Binning = 2X REFERENCES: 1. Inglese J, Shamu CE and Guy RK, Reporting data from high throughput screening of small molecule libraries, Nature Chemical Biology, 2007, 3(8): 438-441. doi.org/10.1038/nchembio0807-438 2. Yasgar A, Shinn P, Jadhav A, Auld DS, Michael S, Zheng W, Austin CP, Inglese J and Simeonov A, Compound Management for Quantitative High-Throughput Screening. J. Assoc. Lab. Auto., 2008, 13: 79-89. doi: 10.1016/j.jala.2007.12.004

Question: Which Potency does the source give for `CCc1ccccc1Nc1nn2c(=O)c3ccc(C(=O)Nc4cc(C)cc(C)c4)cc3nc2s1` here?
Answer: 6.45 µM (active)

Question: For `CCC(Sc1nc2ccccc2c2nc(-c3ccccc3)nn12)C(=O)Nc1cccc(OC)c1` (stereo not given), which “activity change, negative = cytotoxicity” value is on record?
Answer: 8.89%

Question: For `Cc1ccc(OCC(=O)Nc2ccc3nc(SCC(=O)N4CCc5ccccc54)sc3c2)cc1`, which “activity change, negative = cytotoxicity” value is on record?
Answer: -9.23%

Question: Which “activity change, negative = cytotoxicity” value does the source give for `Cc1c(Cl)cccc1NC(=O)c1oc2ccc(S(=O)(=O)N3CCC4(CC3)OCCO4)cc2c1C` here?
Answer: 20.1%

Question: Which “activity change, negative = cytotoxicity” value does the source give for `Cc1cc(NC(=O)C2CCCN(S(=O)(=O)c3cccc4nonc34)C2)ccc1Br` (stereo not given) here?
Answer: -26.4%

Question: Which “activity change, negative = cytotoxicity” value does the source give for `CCc1ccc(C(=O)c2cn(CC(=O)Nc3cc(OC)cc(OC)c3)c3ccc(CC)cc3c2=O)cc1` here?
Answer: -7.43%

Question: Which “activity change, negative = cytotoxicity” value does the source give for `COc1ccc(Nc2nc3c(S(=O)(=O)c4ccccc4)nnn3c3ccc(Cl)cc23)cc1` here?
Answer: -15.1%

Question: Which “activity change, negative = cytotoxicity” value does the source give for `CCc1ccc(OCC(=O)Nc2cc3oc4ccccc4c3cc2OC)cc1` here?
Answer: 5.96%

Question: For `CCOCCCNC(=O)c1ccc(-n2c(-c3ccccc3)cc3c2CCC(C)C3)cc1` (stereo not given), which “activity change, negative = cytotoxicity” value is on record?
Answer: -11.8%

Question: With `COc1ccc(-c2noc(CSc3nnc(-c4ccncc4)n3-c3ccc(C)cc3)n2)cc1` as the compound, how does the “activity change, negative = cytotoxicity” value read?
Answer: -9.94%

Question: For `Cc1ccc(C)c(NC(=O)Cn2c(=O)n(Cc3ccc4c(c3)OCO4)c(=O)c3ccc(C(=O)NC4CCCCC4)cc32)c1`, which “activity change, negative = cytotoxicity” value is on record?
Answer: 5.15%

Question: For `COc1ccccc1Nc1c2c(nc3ccc(NC(=O)/C=C/c4cccc(OC)c4OC)cc13)CCCC2`, which Potency is on record?
Answer: 16.2 µM (active)

Question: Which “activity change, negative = cytotoxicity” value does the source give for `CCC(=O)C1=C(c2cccc([N+](=O)[O-])c2)N(C(=O)CC)n2c(nnc2-c2ccccc2)S1` here?
Answer: 2.29%

Question: With `Cc1cc(C)c(NC(=O)Cn2c(=O)n(Cc3ccco3)c(=O)c3ccc(C(=O)NC4CCCC4)cc32)c(C)c1` as the compound, how does the “activity change, negative = cytotoxicity” value read?
Answer: 6.19%

Question: Which “activity change, negative = cytotoxicity” value does the source give for `Cc1ccc(CNC(=O)c2ccc(Nc3nc4ccccc4n4nnnc34)cc2)cc1` here?
Answer: -11.3%

Question: For `CCOC(=O)c1c(NC(=O)c2nc(S(C)(=O)=O)ncc2Cl)sc(C(C)=O)c1C`, which Potency is on record?
Answer: 6.45 µM (active)

Question: For `Cc1ccc(NC(=O)CSc2nc3ccc(NC(=O)COc4ccc(C)cc4)cc3s2)cc1`, which “activity change, negative = cytotoxicity” value is on record?
Answer: 15.4%

Question: With `Cc1ccc(S(=O)(=O)c2nnn3c2nc(NC2CCCCCC2)c2sccc23)cc1C` as the compound, how does the “activity change, negative = cytotoxicity” value read?
Answer: 19.9%

Question: For `Cc1cccc(Nc2c3c(nc4nncn24)CCC3)c1C`, which “activity change, negative = cytotoxicity” value is on record?
Answer: -1.52%

Question: Which “activity change, negative = cytotoxicity” value does the source give for `CCC(=O)C1=C(c2cccc([N+](=O)[O-])c2)N(C(=O)CC)n2c(nnc2C2CCCCC2)S1` here?
Answer: 21.1%

Question: Which “activity change, negative = cytotoxicity” value does the source give for `CCC(=O)N1CCc2cc(S(=O)(=O)CCC(=O)Nc3ccc(Cl)c(C(F)(F)F)c3)ccc21` here?
Answer: 20.4%

Question: For `O=C(NCCCN1CCN(c2ccc(F)cc2)CC1)c1cc2c(Cl)nc3ccccc3c2s1`, which “activity change, negative = cytotoxicity” value is on record?
Answer: -13.9%

Question: With `CCOC(=O)c1cc2c(=O)n3ccccc3nc2n(Cc2ccco2)c1=NC(=O)c1cc(C)cc(C)c1` as the compound, how does the “activity change, negative = cytotoxicity” value read?
Answer: -2.04%

Question: With `COc1ccc(N(CC(=O)Nc2cc(Cl)ccc2C)S(=O)(=O)c2c(C)noc2C)cc1` as the compound, how does the “activity change, negative = cytotoxicity” value read?
Answer: 50.5%

Question: With `O=C(CSc1nc2c([nH]c3ccccc32)c(=O)n1-c1cccc(Cl)c1)c1ccccc1` as the compound, how does the “activity change, negative = cytotoxicity” value read?
Answer: -12.8%

Question: Which “activity change, negative = cytotoxicity” value does the source give for `Cc1ccc(CNC(=O)c2nc(S(=O)(=O)Cc3ccc(C)cc3)ncc2Cl)cc1` here?
Answer: -3.09%

Question: With `COc1ccc(NC(=O)c2nc(S(=O)(=O)Cc3ccc(C)cc3)ncc2Cl)cc1` as the compound, how does the Potency read?
Answer: 8.13 µM (active)

Question: Which “activity change, negative = cytotoxicity” value does the source give for `CCCn1c(=N)c(C(=O)NC(C)c2ccccc2)cc2c(=O)n3ccccc3nc21` (stereo not given) here?
Answer: -8.47%

Question: For `Cc1ccc(NC(=O)N2CCc3cc(S(=O)(=O)N4CCC(C)CC4)ccc32)cc1F`, which “activity change, negative = cytotoxicity” value is on record?
Answer: 3.72%

Question: For `COc1ccc(Br)cc1CC1C(=O)Nc2ccccc21` (stereo not given), which “activity change, negative = cytotoxicity” value is on record?
Answer: -24.8%

Question: With `COc1ccc(Cl)cc1NC(=O)CCCS(=O)(=O)c1nc(-c2ccc(OC)c(OC)c2)cc(C(F)(F)F)n1` as the compound, how does the Potency read?
Answer: 6.45 µM (active)

Question: For `Cc1cccc(CS(=O)(=O)c2ncc(Cl)c(C(=O)Nc3nc4ccc(F)cc4s3)n2)c1`, which Potency is on record?
Answer: 6.45 µM (active)

Question: With `COc1ccccc1CNC(=O)CSc1nnc(C)c2c(C)n(-c3ccccc3)nc12` as the compound, how does the “activity change, negative = cytotoxicity” value read?
Answer: -8.04%

Question: For `O=C(Cn1c(-c2cccs2)cc2cc(F)ccc21)NCCCN1CCN(c2ccc(F)cc2)CC1`, which “activity change, negative = cytotoxicity” value is on record?
Answer: 1.66%

Question: With `O=S(=O)(NCC(c1ccco1)S(=O)(=O)c1cccs1)c1ccc(Cl)cc1` (stereo not given) as the compound, how does the “activity change, negative = cytotoxicity” value read?
Answer: -0.0414%

Question: Which “activity change, negative = cytotoxicity” value does the source give for `COc1ccc(CCNC(=O)Cn2c(-c3cccs3)cc3cc(F)ccc32)cc1OC` here?
Answer: -7.22%

Question: For `COc1ccc(OC)c(NC(=O)CSc2c3c(nc4ccccc24)CCCC3)c1`, which Potency is on record?
Answer: 16.2 µM (active)

Question: For `COc1ccccc1Nc1nn2c(=O)c3ccc(C(=O)Nc4ccc(F)cc4)cc3nc2s1`, which Potency is on record?
Answer: 4.57 µM (active)

Question: Which “activity change, negative = cytotoxicity” value does the source give for `CCOC(=O)c1ccc(N2C(=O)c3[nH]nc(-c4ccc(C)cc4)c3C2c2ccc(O)c(OCC)c2)cc1` (stereo not given) here?
Answer: 14.4%

Question: For `COC(=O)c1c(-c2ccc(Cl)cc2)noc1N1CCN(c2ccccc2OC)CC1`, which “activity change, negative = cytotoxicity” value is on record?
Answer: 4.08%
